Laboratory results from PubChem BioAssay (NCATS).
Results filed as inconclusive are left out. Calls of active or inactive are those of the source. Calls come from the whole dose curve; as a rule, active = well fitted curve in the direction sought with a large enough effect; inconclusive = small, poorly fitted or top-dose-only effect, or another doubt; inactive = no such curve, though single readings can be large; an effect the other way counts as inactive or inconclusive.

Key:
[1] = qHTS assay for measurement of the activity of small molecule inhibitors on Zika virus induced Caspase-3 activity in human iPSC derived neural progenitor cells (hNPCs) (AID 1224857); note: nearly all actives have a fitted effect of over 65% in size
Outline: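 After overnight (16–20 h) culture at 350 cells/well, hNPCs get compound, then ZIKV 2 FFU/cell one hour later. Six hours on, Caspase-Glo 3/7 is added and luminescence measured.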

[2] = qHTS assay for measurement of the activity of small molecule inhibitors on Zika virus induced Caspase-3 activity in human astrocytoma cells (AID 1224859)
Outline: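 Inhibition of Zika-induced caspase-3/7 activity: SNB-19 cells, 1 h compound pretreatment, ZIKV 2 FFU/cell for 6 h at 37 C, Caspase-Glo luminescence read-out.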

[3] = qHTS assay to identify small molecule inhibitors of chordoma cells - UCH-1 (AID 1259355); note: nearly all actives have a fitted effect of over 55% in size
Outline: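 Screening used approved and investigational drugs in 15-point titration against 800 seeded cells per well. A fixed combination of auranofin with camptothecin, doxorubicin, rubitecan and topotecan followed compound addition, and growth was scored by CellTiter-Glo after 48hr.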

[4] = qHTS assay to identify small molecule inhibitors of chordoma cells - UCH-2 (AID 1259356); note: series mostly up to about 46 µM
[5] = P-glycoprotein substrates identified in KB-8-5-11 adenocarcinoma cell line, qHTS therapeutic library screen (AID 1346987); details: outcome: dose series up to 44.5 µM; note: series mostly up to about 44 µM; nearly all actives have a fitted effect of over 65% in size
Outline: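 Human cervical adenocarcinoma KB-8-5-11 cells, selected in colchicine to over-express P-gp and assayed without it, were exposed for 72 h to titrated compounds. An ATP-based luminescent viability signal gave AC50.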

[6] = NS1 protein of Zika virus - qHTS assay to identify small molecule inhibitors in human HEK 293 cells (AID 1347053); note: series mostly up to about 46 µM; nearly all actives have a fitted effect of over 55% in size
Outline: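 In this cell-based screen, HEK 293 cultures received compound for one hour before Zika MR766 at MOI = 0.5. NS1 was quantified 24 hours later by TR-FRET, normalized to virus-free wells and infected wells.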

[7] = qHTS of pediatric cancer cell lines to identify multiple opportunities for drug repurposing: Primary screen for TC32 cells (AID 1347089); note: nearly all actives have a fitted effect of over 60% in size
Outline: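 TC32 cells, 500-1,000/well in growth medium, compound-treated 48 h at 37 °C; viability from CellTiter-Glo luminescence. Primary screen: MIPE 11-point (0.78 nM–46 µM final), NPC 8-point (0.59 nM–46 µM final); confirmatory at 11-point dilutions.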

[8] = qHTS of pediatric cancer cell lines to identify multiple opportunities for drug repurposing: Primary screen for DAOY cells (AID 1347090); note: series mostly up to about 46 µM; nearly all actives have a fitted effect of over 55% in size
Outline: (§1)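 Viability measured as metabolically active cells via CellTiter-Glo luminescence following 48 hours of compound exposure, 11-point dilutions in confirmatory testing. 500-1,000 cells/well plated 5 hours before dosing; controls were DMSO and 2.3 µM bortezomib.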

[9] = qHTS of pediatric cancer cell lines to identify multiple opportunities for drug repurposing: Primary screen for SJ-GBM2 cells (AID 1347091)
Outline: as §1

[10] = qHTS of pediatric cancer cell lines to identify multiple opportunities for drug repurposing: Primary screen for BT-37 cells (AID 1347094); note: series mostly up to about 57 µM
Outline: (§2)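 500-1,000 cells/well; 5 h pre-incubation 37 °C/5% CO2; compound pinned; 48 h; CellTiter-Glo, 15 min RT; luminescence. MIPE 11-pt from 0.78 nM, NPC 8-pt from 0.59 nM final. Bortezomib 2.3 µM final as positive control.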

[11] = qHTS of pediatric cancer cell lines to identify multiple opportunities for drug repurposing: Primary screen for NB-EBc1 cells (AID 1347095)
Outline: as §2

[12] = qHTS of pediatric cancer cell lines to identify multiple opportunities for drug repurposing: Primary screen for U-2 OS cells (AID 1347096); note: nearly all actives have a fitted effect of over 50% in size
Outline: (§3)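 Viability after 48 h compound treatment at 37C, 500-1,000 cells/well, read as ATP luminescence with CellTiter-Glo. Primary screens used 11-point (MIPE, 0.78 nM-46 µM) or 8-point (NPC, 0.59 nM-46 µM) final concentrations; follow-up screens used 11-point dilutions.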

[13] = qHTS of pediatric cancer cell lines to identify multiple opportunities for drug repurposing: Primary screen for Saos-2 cells (AID 1347097); note: nearly all actives have a fitted effect of over 40% in size
Outline: as §2

[14] = qHTS of pediatric cancer cell lines to identify multiple opportunities for drug repurposing: Primary screen for NB1643 cells (AID 1347099); note: nearly all actives have a fitted effect of over 50% in size
Outline: as §2

[15] = qHTS of pediatric cancer cell lines to identify multiple opportunities for drug repurposing: Primary screen for LAN-5 cells (AID 1347100)
Outline: as §3

[16] = qHTS of pediatric cancer cell lines to identify multiple opportunities for drug repurposing: Primary screen for A673 cells (AID 1347092); note: nearly all actives have a fitted effect of over 45% in size
Outline: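 A673 cells (500-1,000 cells/well) were treated 48 hours at 37 degrees C with compounds at 11-point (0.78 nM to 46 µM) or 8-point (0.59 nM to 46 µM) dilutions. Viability read by CellTiter-Glo luminescence; concentration-response curves fitted.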

[17] = qHTS of pediatric cancer cell lines to identify multiple opportunities for drug repurposing: Primary screen for SK-N-MC cells (AID 1347093); note: series mostly up to about 46 µM
Outline: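 Metabolically active cells were quantified by ATP-dependent luminescence (CellTiter-Glo, 15 min at room temperature) following 48 h treatment. Cells had been plated at 500-1,000 per well and settled for 5 h beforehand.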

[18] = qHTS of pediatric cancer cell lines to identify multiple opportunities for drug repurposing: Primary screen for SK-N-SH cells (AID 1347098);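 note: DMSO served as neutral control and bortezomib at 2.3 µM as positive control; nearly all actives have a fitted effect of over 65% in size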
Outline: (§4)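 Cells (500-1,000/well) rested 5 h, then received compounds for 48 h; metabolically active cells were measured by CellTiter-Glo luminescence. Final concentrations spanned up to 46 µM (MIPE, 11-point) or 0.59 nM-46 µM (NPC, 8-point) in primary screens, 11-point in follow-ups.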

[19] = qHTS of pediatric cancer cell lines to identify multiple opportunities for drug repurposing: Primary screen for BT-12 cells (AID 1347101); note: nearly all actives have a fitted effect of over 25% in size
Outline: as §4

Measured: Potency

Cc1ccsc1C(=CCCN1CCC[C@@H](C(=O)O)C1)c1sccc1C
not listed: [16] | [17] | [18] | [19]
inactive: all other assays above

COC(=O)c1ccccc1C(=O)c1ccc(OCCN2CCCCC2)cc1
not listed: [5] | [19]
inactive: all other assays above

CC[C@]12CCCN3CCc4c(n(c5ccccc45)[C@@](O)(C(=O)OC)C1)[C@@H]32
not listed: [5]
inactive: all other assays above

Cc1cc(C)c(NC(=O)CN(CC(=O)O)CC(=O)O)c(C)c1Br
not listed: [5] | [13]
inactive: all other assays above

O=C(O)Cc1ccc(CCNS(=O)(=O)c2ccc(Cl)cc2)cc1
not listed: [5] | [13] | [17]
inactive: all other assays above

CCCCOC(=O)c1ccc(N)cc1
not listed: [5] | [11] | [17] | [18]
inactive: all other assays above

Nc1ncnc2c1ncn2[C@@H]1O[C@H](COP(=O)(O)O)[C@@H](O)[C@H]1O
not listed: [5] | [13]
inactive: all other assays above

O=C(NCN1CCOCC1)c1cnccn1
not listed: [5]
inactive: all other assays above

CCCCCCCCCCC(CO)CCCCCCCC (centres undefined)
not listed: [5]
inactive: all other assays above

COc1ccccc1OCC(O)CO (centres undefined)
not listed: [5]
inactive: all other assays above

O=C(O)CCCCC1CCSS1 (centres undefined)
not listed: [5] | [17]
inactive: all other assays above

COc1ccccc1Oc1c(NS(=O)(=O)c2ccc(C(C)(C)C)cc2)nc(-c2ncccn2)nc1OCCO
not listed: [8] | [11] | [13]
inactive: all other assays above

CN1C[C@@H]2C[C@H]1CN2c1cc2c(cc1F)c(=O)c(C(=O)O)cn2C1CC1
not listed: [5] | [17] | [19]
inactive: all other assays above

COC(=O)c1ccc(O)cc1
not listed: [5] | [18]
inactive: all other assays above

CCOc1ccccc1O[C@H](c1ccccc1)[C@H]1CNCCO1
not listed: [5] | [18]
inactive: all other assays above

Cc1cc(=O)[nH]c(=S)[nH]1
not listed: [5] | [13]
inactive: all other assays above
